From PubChem BioAssay (NCATS)
Inconclusive results are not listed. A call without a number means that no potency is given here. Activity calls are given as the source filed them. The call rests on the fitted dose curve; in most records, active means well fitted curve in the direction sought with a large enough effect; inconclusive means small, poorly fitted or top-dose-only effect, or another doubt; inactive means no such curve, though single readings can be large; an effect the other way counts as inactive or inconclusive.

Key:
[1] = qHTS assay to identify small molecule inhibitors of chordoma cells - UCH-1 (AID 1259355); further: nearly all actives have a fitted effect of over 55% in size
Outline: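 800 cells/well, overnight attach; compounds pinned at 15 concs, then auranofin/camptothecin/doxorubicin/rubitecan/topotecan combo added; 48hr 37 C, 5% CO2; CellTiter-Glo, 30min RT, luminescence.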

[2] = qHTS assay to identify small molecule inhibitors of chordoma cells - UCH-2 (AID 1259356); further: series mostly up to about 46 µM
[3] = P-glycoprotein substrates identified in KB-8-5-11 adenocarcinoma cell line, qHTS therapeutic library screen (AID 1346987); details: outcome: dose series up to 44.5 µM unless noted; further: nearly all actives have a fitted effect of over 65% in size; further: potency means the concentration at half of the fitted maximal effect
Outline: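 In this qHTS, P-gp-rich KB-8-5-11 cells received library compounds across a concentration range. Viability was quantified by luminescence after 72 h at 37 degree C.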

CC1CS(=O)(=O)CCN1/N=C/c1ccc([N+](=O)[O-])o1 (centres undefined)
Potency [1]: inactive
Potency [2]: inactive
Potency [3]: inactive

Cn1cc(NC(=O)c2cc(NC(=O)c3cc(NC=O)cn3C)cn2C)cc1C(=O)NCCC(=N)N
Potency [1]: inactive
Potency [2]: inactive
Potency [3]: inactive

Cn1nnnc1SCC1=C(C(=O)O)N2C(=O)[C@@H](NC(=O)[C@H](O)c3ccccc3)[C@H]2SC1
Potency [1]: inactive
Potency [2]: inactive
Potency [3]: inactive

CC(=O)Nc1c(I)c(C(=O)O)c(I)c(N(C)C(C)=O)c1I
Potency [1]: inactive
Potency [2]: inactive
Potency [3]: inactive

C=CC(=O)O
Potency [1]: inactive
Potency [2]: inactive
Potency [3]: inactive

OC[C@H]1O[C@@](CO)(O[C@H]2O[C@H](CO)[C@@H](O)[C@H](O)[C@H]2O)[C@@H](O)[C@@H]1O
Potency [1]: inactive
Potency [2]: inactive
Potency [3]: inactive

Cc1ncc(COP(=O)(O)O)c(CN)c1O
Potency [1]: inactive
Potency [2]: inactive
Potency [3]: inactive

O=C(O)c1ccc(NC(=O)[C@H](Cc2ccc(O)cc2)NC(=O)c2ccccc2)cc1
Potency [1]: inactive
Potency [2]: inactive
Potency [3]: inactive

CCCCCCCCCCCCCC(=O)OCC(COP(=O)([O-])OCC[N+](C)(C)C)OC(=O)CCCCCCCCCCCCC (centres undefined)
Potency [1]: inactive
Potency [2]: inactive
Potency [3]: inactive

CNC(=O)[C@H](Cc1c[nH]c2ccccc12)NC(=O)[C@@H](CC(=O)NO)CC(C)C
Potency [1]: inactive
Potency [2]: inactive
Potency [3]: inactive

COc1cc2c(cc1OC)[C@@H](c1ccccc1)CN(C)CC2
Potency [1]: inactive
Potency [2]: inactive
Potency [3]: inactive

C[C@@H]1C[C@H]2[C@@H]3C[C@H](F)C4=CC(=O)C=C[C@]4(C)[C@@]3(Cl)[C@@H](O)C[C@]2(C)[C@H]1C(=O)COC(=O)C(C)(C)C
Potency [1]: inactive
Potency [2]: inactive
Potency [3]: inactive

FCOC(C(F)(F)F)C(F)(F)F
Potency [1]: inactive
Potency [2]: inactive
Potency [3]: inactive

NC(N)=NCC1COc2ccccc2O1 (centres undefined)
Potency [1]: inactive
Potency [2]: inactive
Potency [3]: inactive

CC(C)(CO)[C@@H](O)C(=O)NCCCC(=O)O
Potency [1]: inactive
Potency [2]: inactive
Potency [3]: inactive

c1ccc2cc(C3=NCCN3)ccc2c1
Potency [1]: inactive
Potency [2]: inactive
Potency [3]: inactive

CCc1ncnc2cc(OC)c(OC)cc12
Potency [1]: inactive
Potency [2]: inactive
Potency [3]: inactive

CC(=O)Nc1ccc(OC(C)=O)cc1
Potency [1]: inactive
Potency [2]: inactive
Potency [3]: inactive

NCCCC[C@H](N)C(=O)O
Potency [1]: inactive
Potency [2]: inactive
Potency [3]: inactive

C[C@@H]1C[C@H]2[C@@H]3CCC4=CC(=O)C=C[C@]4(C)[C@@]3(F)[C@@H](O)C[C@]2(C)[C@@]1(O)C(=O)COC(=O)c1cccc(S(=O)(=O)O)c1
Potency [1]: inactive
Potency [2]: inactive
Potency [3]: inactive

C(=C\c1ccncc1)/c1ccccc1
Potency [1]: inactive
Potency [2]: inactive
Potency [3]: inactive

COc1ccc2c(c1)OC(C)(C)C(c1ccccc1)C2c1ccc(OCCN2CCCC2)cc1 (centres undefined)
Potency [1]: inactive
Potency [2]: inactive
Potency [3]: 20.6 µM (active)

O=C1c2ccccc2C(=O)C1c1ccc(Cl)cc1
Potency [1]: inactive
Potency [2]: inactive
Potency [3]: inactive

CCC(Oc1ccccc1)C(=O)N[C@@H]1C(=O)N2[C@@H]1SC(C)(C)[C@@H]2C(=O)O (some centres undefined)
Potency [1]: inactive
Potency [2]: inactive
Potency [3]: inactive

CC(C)C[C@@H](NC(=O)[C@@H](O)[C@H](N)Cc1ccccc1)C(=O)O
Potency [1]: inactive
Potency [2]: inactive
Potency [3]: inactive

COc1c(O[C@@H]2O[C@H](CO)[C@@H](O)[C@H](O)[C@H]2O)cc2c(c1OC)-c1ccc(SC)c(=O)cc1[C@@H](NC(C)=O)CC2
Potency [1]: inactive
Potency [2]: inactive
Potency [3]: inactive

O=C1c2ccccc2CN2C(=O)c3ccccc3CN12
Potency [1]: inactive
Potency [2]: inactive
Potency [3]: inactive

CC[C@H]1NC(=O)[C@@H](NC(=O)c2ncccc2O)[C@@H](C)OC(=O)[C@H](c2ccccc2)NC(=O)[C@@H]2CC(=O)CCN2C(=O)[C@H](Cc2ccccc2)N(C)C(=O)[C@@H]2CCCN2C1=O
Potency [1]: inactive
Potency [2]: inactive
Potency [3]: inactive

Oc1ccc(Cl)c2c1CCC2
Potency [1]: inactive
Potency [2]: inactive
Potency [3]: inactive

CCCCC(CC)COS(=O)(=O)O (centres undefined)
Potency [1]: inactive
Potency [2]: inactive
Potency [3]: inactive

CC(=O)N[C@@H](C=O)[C@@H](O)[C@H](O)[C@H](O)CO
Potency [1]: inactive
Potency [2]: inactive
Potency [3]: inactive

CC(C)C1=CC2=CC[C@@H]3[C@](C)(CCC[C@@]3(C)C(=O)O)[C@H]2CC1
Potency [1]: inactive
Potency [2]: inactive
Potency [3]: inactive

Nc1nc(/C(=C/CC(=O)O)C(=O)N[C@@H]2C(=O)N3C(C(=O)O)=CCS[C@H]23)cs1
Potency [1]: inactive
Potency [2]: inactive
Potency [3]: inactive
